Experimental data as given in PubChem BioAssay (NCI).
Compounds without any hit were thinned out: in the full panel of roughly 79,000, 15% have a hit. Calls of active or inactive are those of the source. No stated cut-off is given here; in the data, active means growth inhibition above about 70%; inactive means the rest.

Experiment: NCI Yeast Anticancer Drug Screen. Data for the bub3 strain (AID 167)
Details: S. cerevisiae bub3 mutant strain, at 5.0 µM (retest, dose inferred, filed as 0.5), active compounds read high
How it was run: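 Inhibition values come from growth of compound-treated mutant yeast normalised to vehicle-treated controls.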

Row | SMILES | growth inhibition
1 | O=C(O)/C=C/C(=O)Nc1cccc2ccccc12 | 64% (inactive)
2 | CCCCCN=C(C)C(C)=NCCCCC | -12% (inactive)
3 | Oc1ccc(N=Nc2ccccc2)c(O)c1.Oc1ccc(N=Nc2ccccc2)c(O)c1.[Cu] | 15% (inactive)
4 | NNc1c(Cl)cc(Cl)cc1Cl | 67% (inactive)
5 | C=C1C[C@H](O)[C@H]2C(C[Se]c3ccccc3)C(=O)O[C@@H]2[C@H]2[C@H](C)C(O)C[C@@H]12 (stereo not given in full) | -5% (inactive)
6 | O=C(CBr)Oc1ccc(-c2cccc(Br)c2)cc1 | -6% (inactive)
7 | CCCCC1=NCCc2c1cc1c([nH]c3ccccc31)c2C | -3% (inactive)
8 | CCOC(=O)NC(=S)Nc1ccsc1 | -3% (inactive)
9 | CCCCCCCCCCCCCCCCNC(C)c1ccccc1 (stereo not given) | -6% (inactive)
10 | Cc1ccc(C2(O)CC(c3ccc([N+](=O)[O-])o3)=NN2C(=O)COc2ccc(Cl)cc2)cc1 (stereo not given) | 10% (inactive)
11 | CCOC(=O)/C(C#N)=C/c1ccccc1Br | 31% (inactive)
12 | CCCCCCCCCCCCCCCCNCCCCCCCC(=O)O | 6% (inactive)
13 | CC[N+]1(C)CCC(O)(c2ccc(Cl)c(Cl)c2)C(C(=O)c2ccc(Cl)c(Cl)c2)C1 (stereo not given) | 13% (inactive)
14 | CC(=O)Nc1nnc(-c2coc3ccccc3c2=O)s1 | 4% (inactive)
15 | CCC(C)(C)NCCCCCNc1cc(OC)cc2cccnc12 | 6% (inactive)
16 | CSC(=Nc1ccccc1)/N=C(\SCc1ccccc1)N(C)C | -30% (inactive)
17 | N=Cc1cc([N+](=O)[O-])ccc1O | -20% (inactive)
18 | CCCCCCCC(=O)/C=C/c1ccc(C)cc1 | -61% (inactive)
19 | Cc1ccc(S(=O)(=O)N/N=C2/CC[C@H](C(C)(C)C)C[C@@H]2C)cc1 | -18% (inactive)
20 | Nc1ccc2c(c1)CCc1ccccc1-2 | -7% (inactive)

Row | SMILES | growth inhibition
21 | CN(C)CCC(=O)[C@@]1(O)CC[C@H]2[C@@H]3CC=C4C[C@@H](O)CC[C@]4(C)[C@H]3CC[C@@]21C | -1% (inactive)
22 | CC(=O)OC1COC(N2C(=O)C(=O)c3cc(Br)ccc32)C(OC(C)=O)C1OC(C)=O (stereo not given) | -13% (inactive)
23 | Cc1ccc(N2CCN(c3c(N)cncc3Br)CC2)cc1 | 19% (inactive)
24 | O=C(O)c1ccccc1SC(Sc1ccccc1C(=O)O)c1cccc(Cl)c1 | 9% (inactive)
25 | CC[N+](C)(CC)CCC(=O)/C=C/c1ccccc1 | 3% (inactive)
26 | COc1ccc(C(C)c2cc3c(cc2OC/C(C)=N/NC(N)=O)OCO3)cc1 (stereo not given) | 58% (inactive)
27 | CN=C(N)N/N=C(\C)c1ccc2c(c1)Cc1cc(Cl)ccc1-2 | 7% (inactive)
28 | CCCCCCCCN/N=C(/C)CCCCCO | 1% (inactive)
29 | O=[N+]([O-])c1cccc2c(O)cccc12 | -1% (inactive)
30 | O=C1C(=O)c2ccccc2C(O)=C1Sc1ccccc1 | 15% (inactive)
31 | CC(=O)N(O)c1ccc2c(c1)Cc1cc(F)ccc1-2 | -14% (inactive)
32 | CC12CCC(=O)C=C1CCC1C2CCC2(C)C(c3cnc[nH]3)CCC12 (stereo not given) | 53% (inactive)
33 | O=C1OC(C2OC(=O)C(=O)C2C(=O)c2ccc(Cl)c(Cl)c2)C(C(=O)c2ccc(Cl)c(Cl)c2)C1=O (stereo not given) | -34% (inactive)
34 | CC/C(C)=C1\CCC(CN2CCOCC2)C1=O (stereo not given) | 31% (inactive)
35 | COc1ccc(C2CC(=O)CC(=O)C2)cc1 | -25% (inactive)
36 | Cc1ccc(O)c(C(c2ccc([N+](=O)[O-])cc2)c2cc(C)ccc2O)c1 | 93% (active)
37 | O=C1OS(=O)(=O)c2cc3c(cc21)C1C(C2C3C3(Cl)C(Cl)=C(Cl)C2(Cl)C3(Cl)Cl)C2(Cl)C(Cl)=C(Cl)C1(Cl)C2(Cl)Cl (stereo not given) | 3% (inactive)
38 | CCOC(=O)C1SC(=S)N(C)C1=O (stereo not given) | -3% (inactive)
39 | O=C(c1ccc(Cl)c([N+](=O)[O-])c1)c1ccc(Cl)c([N+](=O)[O-])c1 | -8% (inactive)
40 | Cc1cc[c]([Sn]([Cl])([O][Sn]([Cl])([c]2ccc(C)cc2)[c]2ccc(C)cc2)[c]2ccc(C)cc2)cc1 | 16% (inactive)

Same assay, conditions: S. cerevisiae bub3 mutant strain, at 50.0 µM (retest, dose inferred, filed as 5.0), active compounds read high

Row | SMILES | growth inhibition
41 | O=C(O)/C=C/C(=O)Nc1cccc2ccccc12 | 100% (active)
42 | CCCCCN=C(C)C(C)=NCCCCC | 86% (active)
43 | Oc1ccc(N=Nc2ccccc2)c(O)c1.Oc1ccc(N=Nc2ccccc2)c(O)c1.[Cu] | 95% (active)
44 | NNc1c(Cl)cc(Cl)cc1Cl | 93% (active)
45 | C=C1C[C@H](O)[C@H]2C(C[Se]c3ccccc3)C(=O)O[C@@H]2[C@H]2[C@H](C)C(O)C[C@@H]12 (stereo not given in full) | 21% (inactive)
46 | O=C(CBr)Oc1ccc(-c2cccc(Br)c2)cc1 | 99% (active)
47 | CCCCC1=NCCc2c1cc1c([nH]c3ccccc31)c2C | 35% (inactive)
48 | CCOC(=O)NC(=S)Nc1ccsc1 | 3% (inactive)
49 | CCCCCCCCCCCCCCCCNC(C)c1ccccc1 (stereo not given) | -6% (inactive)
50 | Cc1ccc(C2(O)CC(c3ccc([N+](=O)[O-])o3)=NN2C(=O)COc2ccc(Cl)cc2)cc1 (stereo not given) | 10% (inactive)
51 | CCOC(=O)/C(C#N)=C/c1ccccc1Br | 20% (inactive)
52 | CCCCCCCCCCCCCCCCNCCCCCCCC(=O)O | 73% (active)
53 | CC[N+]1(C)CCC(O)(c2ccc(Cl)c(Cl)c2)C(C(=O)c2ccc(Cl)c(Cl)c2)C1 (stereo not given) | 100% (active)
54 | CC(=O)Nc1nnc(-c2coc3ccccc3c2=O)s1 | 1% (inactive)
55 | CCC(C)(C)NCCCCCNc1cc(OC)cc2cccnc12 | 36% (inactive)
56 | CSC(=Nc1ccccc1)/N=C(\SCc1ccccc1)N(C)C | 99% (active)
57 | N=Cc1cc([N+](=O)[O-])ccc1O | 96% (active)
58 | CCCCCCCC(=O)/C=C/c1ccc(C)cc1 | -47% (inactive)
59 | Cc1ccc(S(=O)(=O)N/N=C2/CC[C@H](C(C)(C)C)C[C@@H]2C)cc1 | 97% (active)
60 | Nc1ccc2c(c1)CCc1ccccc1-2 | 65% (inactive)

Row | SMILES | growth inhibition
61 | CN(C)CCC(=O)[C@@]1(O)CC[C@H]2[C@@H]3CC=C4C[C@@H](O)CC[C@]4(C)[C@H]3CC[C@@]21C | 59% (inactive)
62 | CC(=O)OC1COC(N2C(=O)C(=O)c3cc(Br)ccc32)C(OC(C)=O)C1OC(C)=O (stereo not given) | 23% (inactive)
63 | Cc1ccc(N2CCN(c3c(N)cncc3Br)CC2)cc1 | 71% (active)
64 | O=C(O)c1ccccc1SC(Sc1ccccc1C(=O)O)c1cccc(Cl)c1 | 97% (active)
65 | CC[N+](C)(CC)CCC(=O)/C=C/c1ccccc1 | 74% (active)
66 | COc1ccc(C(C)c2cc3c(cc2OC/C(C)=N/NC(N)=O)OCO3)cc1 (stereo not given) | 99% (active)
67 | CN=C(N)N/N=C(\C)c1ccc2c(c1)Cc1cc(Cl)ccc1-2 | 90% (active)
68 | CCCCCCCCN/N=C(/C)CCCCCO | -80% (inactive)
69 | O=[N+]([O-])c1cccc2c(O)cccc12 | 65% (inactive)
70 | O=C1C(=O)c2ccccc2C(O)=C1Sc1ccccc1 | 94% (active)
71 | CC(=O)N(O)c1ccc2c(c1)Cc1cc(F)ccc1-2 | 80% (active)
72 | CC12CCC(=O)C=C1CCC1C2CCC2(C)C(c3cnc[nH]3)CCC12 (stereo not given) | 70% (active)
73 | O=C1OC(C2OC(=O)C(=O)C2C(=O)c2ccc(Cl)c(Cl)c2)C(C(=O)c2ccc(Cl)c(Cl)c2)C1=O (stereo not given) | 92% (active)
74 | CC/C(C)=C1\CCC(CN2CCOCC2)C1=O (stereo not given) | 94% (active)
75 | COc1ccc(C2CC(=O)CC(=O)C2)cc1 | -15% (inactive)
76 | Cc1ccc(O)c(C(c2ccc([N+](=O)[O-])cc2)c2cc(C)ccc2O)c1 | 52% (inactive)
77 | O=C1OS(=O)(=O)c2cc3c(cc21)C1C(C2C3C3(Cl)C(Cl)=C(Cl)C2(Cl)C3(Cl)Cl)C2(Cl)C(Cl)=C(Cl)C1(Cl)C2(Cl)Cl (stereo not given) | 81% (active)
78 | CCOC(=O)C1SC(=S)N(C)C1=O (stereo not given) | 98% (active)
79 | O=C(c1ccc(Cl)c([N+](=O)[O-])c1)c1ccc(Cl)c([N+](=O)[O-])c1 | 95% (active)
80 | Cc1cc[c]([Sn]([Cl])([O][Sn]([Cl])([c]2ccc(C)cc2)[c]2ccc(C)cc2)[c]2ccc(C)cc2)cc1 | 67% (inactive)
